Data: PubChem BioAssay (Tox21)
Records with an inconclusive call do not appear. The source made the active and inactive calls. Unless noted, calls come from the whole dose curve; as a rule, active = well fitted curve in the direction sought with a large enough effect in the repeat runs; inconclusive = weak or mixed curves; inactive = no such curve, though single readings can be large; an effect the other way counts as inactive or inconclusive.

Columns and labels:
[1] = qHTS assay to identify aromatase inhibitors - cell viability counter screen (AID 743084);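 note: cells stimulated with testosterone during compound exposure; nearly all actives have a fitted effect of over 55% in size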
[2] = target: Aryl hydrocarbon receptor (Homo sapiens) (UniProt P35869); assay: qHTS assay to identify small molecule that activate the aryl hydrocarbon receptor (AhR) signaling pathway (AID 743085); note: nearly all actives have a fitted effect of over 15% in size; note: potency is the fitted concentration of half-maximal effect;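 for activation: HG2L7.5c1 human HepG2 liver cells with stably integrated DRE-driven firefly reporter; series mostly up to about 70 µM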
Procedure, shortened: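 Compounds were tested in HepG2 hepatocellular carcinoma cells harbouring a stably integrated luciferase gene under control of 20 DREs. Increased reporter signal after 24 h treatment at 37C was taken as AhR activation.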

[3] = qHTS assay to identify small molecule that activate the aryl hydrocarbon receptor (AhR) signaling pathway - cell viability counter screen (AID 743086);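 note: HepG2 liver cells carrying the AhR DRE luciferase reporter; series mostly up to about 70 µM; nearly all actives have a fitted effect of over 45% in size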
Procedure, shortened: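 HepG2-AhR-luc (HG2L7.5c1) cells, 4000/well, were preincubated 5 h at 37C, exposed to compound in qHTS format for 24 hr at 37C, then given CellTiter-Fluor for 30 min; viability was read as fluorescence in the reporter wells.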

[4] = target: Peroxisome proliferator-activated receptor gamma (Homo sapiens) (UniProt P37231); assay: qHTS assay to identify small molecule agonists of the peroxisome proliferator-activated receptor gamma (PPARg) signaling pathway (AID 743094; active = well fitted activation curve with a large enough effect in the signal ratio in the repeat runs, not every such curve was filed as active; the % refers to the signal ratio)
Procedure, shortened: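 Stably transfected HEK293H cells (GeneBLAzer PPARg UAS-bla) were incubated with test substances for 17 h at 37C after a 5 h pre-incubation; beta-lactamase activity was then detected by FRET substrate fluorescence.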

[5] = target: Peroxisome proliferator-activated receptor gamma (Homo sapiens) (UniProt P37231); assay: qHTS assay to identify small molecule antagonists of the peroxisome proliferator-activated receptor gamma (PPARg) signaling pathway (AID 743191; calls by dose curve; note: nearly all actives have a fitted effect of over 30% in size; note: potency is the fitted concentration of half-maximal effect)
Procedure, shortened: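 GeneBLAzer PPARg UAS-bla HEK293H cells carrying a UAS-driven beta-lactamase reporter were plated at 3000 cells/well, preincubated 5 h at 37C, then given compound for 17 h at 37C; LiveBLAzer B/G FRET substrate was read after 1 h at room temperature.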

[6] = qHTS assay for small molecule agonists of the antioxidant response element (ARE) signaling pathway (AID 743202; active = well fitted activation curve with a large enough effect in the signal ratio in the repeat runs, not every such curve was filed as active; the % refers to the signal ratio)
Procedure, shortened: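 Compounds delivered in DMSO to ARE-bla HepG2 cells (2,000 cells/well, pre-incubated 5 h) and left 16 h at 37 C. LiveBLAzer B/G FRET substrate then added for 2 h at RT before fluorescence reading.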

[7] = qHTS assay for small molecule agonists of the antioxidant response element (ARE) signaling pathway - cell viability counter screen (AID 743203; calls by dose curve; note: nearly all actives have a fitted effect of over 55% in size)
Procedure, shortened: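 Cells (ARE-bla HepG2, 2,000/well) receive DMSO-dissolved compounds after a 5 hrs rest. Plates incubate 16 hrs at 37C/5% CO2. CellTiter-Glo luminescence is then recorded after 30 min at room temperature.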

[8] = qHTS assay for small molecule activators of the heat shock response signaling pathway - cell viability counter screen (AID 743209); note: nearly all actives have a fitted effect of over 50% in size
Procedure, shortened: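 Quantitative HTS format, Tox21 10K library. HeLa cells carrying an HSE-driven beta-lactamase reporter were treated 5 h at 37 C, then assessed for viability by CellTiter-Glo luminescence.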

[9] = qHTS assay to identify small molecule agonists of the peroxisome proliferator-activated receptor delta (PPARd) signaling pathway - cell viability counter screen (AID 743211); note: nearly all actives have a fitted effect of over 55% in size
Procedure, shortened: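 Counter screen for cytotoxicity run in parallel with the PPARd reporter screen. Beta-lactamase reporter HEK293H cells exposed to compounds 17 h; ATP-based CellTiter-Glo luminescence quantified viability.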

[10] = target: Peroxisome proliferator-activated receptor delta (Homo sapiens) (UniProt Q03181); assay: qHTS assay to identify small molecule agonists of the peroxisome proliferator-activated receptor delta (PPARd) signaling pathway (AID 743212; calls by dose curve)
Procedure, shortened: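 A PPARd-bla HEK293H line with beta-lactamase under an Upstream Activator Sequence is treated with compounds at 37 C. Substrate loading for 2 h at room temperature precedes the fluorescence measurement.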

[11] = qHTS assay to identify small molecule antagonists of the peroxisome proliferator-activated receptor delta (PPARd) signaling pathway - cell viability counter screen (AID 743213); note: nearly all actives have a fitted effect of over 50% in size
Procedure, shortened: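 Luminescence from CellTiter-Glo, added after the bla read and incubated 30 min at room temperature, gives viability of HEK293H PPARd-bla cells exposed to compounds for 17 h at 37 C with 300 nM L165041.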

[12] = target: Bile acid receptor (Homo sapiens) (UniProt Q96RI1); assay: qHTS assay to identify small molecule antagonists of the farnesoid-X-receptor (FXR) signaling pathway (AID 743217; active = well fitted inhibition curve with a large enough effect in the signal ratio in the repeat runs, not every such curve was filed as active; the % refers to the signal ratio)
Procedure, shortened: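 Beta-lactamase reporter under UAS control in HEK 293T cells; compound exposure 16 h at 37 °C in the presence of chenodeoxycholic acid (50 uM final); signal from B/G FRET substrate after 2 h at room temperature.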

[13] = target: Bile acid receptor (Homo sapiens) (UniProt Q96RI1); assay: qHTS assay to identify small molecule agonists of the farnesoid-X-receptor (FXR) signaling pathway (AID 743220; active = well fitted activation curve with a large enough effect in the signal ratio in the repeat runs, not every such curve was filed as active; the % refers to the signal ratio)
Procedure, shortened: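 Beta-lactamase reporter under UAS control in GeneBLAzer FXR HEK 293T cells (5000/well) measured with LiveBLAzer FRET substrate after 2 h at room temperature. Compound exposure lasted 16 h at 37C.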

[14] = qHTS assay to identify small molecule antagonists of the farnesoid-X-receptor (FXR) signaling pathway - cell viability counter screen (AID 743221; active = well fitted cell-killing curve with a large enough effect in the repeat runs, not every such curve was filed as active; note: nearly all actives have a fitted effect of over 50% in size)
Procedure, shortened: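 Multiplexed counter screen: viability of FXR-bla HEK 293T cells under agonist stimulation by chenodeoxycholic acid (50 uM, final) and test compound for 16 h at 37 C, measured by CellTiter-Glo luminescence in the reporter wells.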

[15] = target: Vitamin D3 receptor (Homo sapiens) (UniProt P11473); assay: qHTS assay to identify small molecule agonists of the vitamin D receptor (VDR) signaling pathway (AID 743222; calls by dose curve)
Procedure, shortened: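 Agonist activity measured in VDR-bla reporter cells. Exposure 16 h, 37C, 5% CO2; detection by B/G FRET substrate, 2 h RT.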

[16] = target: Vitamin D3 receptor (Homo sapiens) (UniProt P11473); assay: qHTS assay to identify small molecule antagonists of the vitamin D receptor (VDR) signaling pathway (AID 743223; active = well fitted inhibition curve with a large enough effect in the signal ratio in the repeat runs, not every such curve was filed as active; the % refers to the signal ratio)
Procedure, shortened: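 Cells carrying a VDR-driven beta-lactamase reporter (VDR-bla) were co-treated with compound and 3 nM final 1alpha,25-dihydroxyvitamin D3 for 16 h at 37C; reporter activity was measured as FRET substrate fluorescence after 2 h at room temperature.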

[17] = qHTS assay for small molecule activators of the heat shock response signaling pathway (AID 743210; active = well fitted activation curve with a large enough effect in the signal ratio in the repeat runs, with a control signal flat, not every such curve was filed as active; the % refers to the signal ratio;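 note: HeLa cells with beta-lactamase reporter driven by heat shock elements; series mostly up to about 63 µM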)
Procedure, shortened: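 Reporter gene assay: HeLa cells stably bearing an HSE-bla construct, compound treatment 5 h at 37 C, LiveBLAzer substrate 2.5 h at RT, fluorescence intensity.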

[18] = target: Peroxisome proliferator-activated receptor delta (Homo sapiens) (UniProt Q03181); assay: qHTS assay to identify small molecule antagonists of the peroxisome proliferator-activated receptor delta (PPARd) signaling pathway (AID 743215; active = well fitted inhibition curve with a large enough effect in the signal ratio in the repeat runs, not every such curve was filed as active; the % refers to the signal ratio;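 note: cells stimulated with agonist L165041 at 300 nM final during compound exposure; series mostly up to about 62 µM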)
Procedure, shortened: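 Antagonist-mode beta-lactamase reporter screen: HEK293H cells with UAS-bla under PPARd control, stimulated by 300 nM L165041 (final) alongside test compound for 17 h at 37 C, then FRET fluorescence after 2 h substrate incubation.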

[19] = qHTS assay to identify small molecule agonists of the farnesoid-X-receptor (FXR) signaling pathway - cell viability counter screen (AID 743218); note: nearly all actives have a fitted effect of over 45% in size
Procedure, shortened: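 In GeneBLAzer FXR-UAS-bla HEK 293T cells, compounds act for 16 h at 37 C. Cell viability is then scored in the reporter wells by CellTiter-Glo, 30 min at RT, luminescence.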

[20] = qHTS assay to identify small molecule antagonists of the peroxisome proliferator-activated receptor gamma (PPARg) signaling pathway - cell viability counter screen (AID 743194); note: nearly all actives have a fitted effect of over 55% in size
Procedure, shortened: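 PPARg-UAS-bla HEK293H cells were plated, rested 5 h at 37 C, then treated with compounds plus rosiglitazone (50 nM final) for 17 h at 37 C; viability was then read by CellTiter-Glo luminescence after 30 min at room temperature.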

Measured: Potency

Chain of Vitamin D3 receptor (Homo sapiens) (P11473 whole entry, looked up): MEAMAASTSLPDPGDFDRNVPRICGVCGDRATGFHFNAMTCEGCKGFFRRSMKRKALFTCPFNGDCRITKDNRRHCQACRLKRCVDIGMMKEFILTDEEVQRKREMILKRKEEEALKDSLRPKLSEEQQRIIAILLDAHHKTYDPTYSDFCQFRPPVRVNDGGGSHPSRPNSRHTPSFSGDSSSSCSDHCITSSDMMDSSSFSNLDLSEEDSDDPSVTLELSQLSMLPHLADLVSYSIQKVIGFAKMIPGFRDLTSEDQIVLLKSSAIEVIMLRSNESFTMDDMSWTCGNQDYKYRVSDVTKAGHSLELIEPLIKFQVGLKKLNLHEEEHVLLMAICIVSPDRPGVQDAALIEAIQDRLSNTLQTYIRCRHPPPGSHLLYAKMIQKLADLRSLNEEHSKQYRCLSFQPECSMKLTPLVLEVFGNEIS
Chain of Peroxisome proliferator-activated receptor delta (Homo sapiens) (Q03181 whole entry, looked up): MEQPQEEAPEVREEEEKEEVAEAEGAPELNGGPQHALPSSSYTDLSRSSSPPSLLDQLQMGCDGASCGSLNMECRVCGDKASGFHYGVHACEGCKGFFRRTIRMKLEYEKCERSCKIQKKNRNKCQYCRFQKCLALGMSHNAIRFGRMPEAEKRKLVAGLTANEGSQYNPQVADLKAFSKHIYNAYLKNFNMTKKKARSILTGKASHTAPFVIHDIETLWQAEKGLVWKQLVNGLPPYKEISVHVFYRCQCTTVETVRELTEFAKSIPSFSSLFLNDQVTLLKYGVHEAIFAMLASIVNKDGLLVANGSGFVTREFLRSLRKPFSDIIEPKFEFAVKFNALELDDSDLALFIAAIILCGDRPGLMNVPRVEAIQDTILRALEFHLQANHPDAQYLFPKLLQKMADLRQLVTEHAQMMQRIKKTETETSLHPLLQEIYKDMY
Chain of Peroxisome proliferator-activated receptor gamma (Homo sapiens) (P37231 whole entry, looked up): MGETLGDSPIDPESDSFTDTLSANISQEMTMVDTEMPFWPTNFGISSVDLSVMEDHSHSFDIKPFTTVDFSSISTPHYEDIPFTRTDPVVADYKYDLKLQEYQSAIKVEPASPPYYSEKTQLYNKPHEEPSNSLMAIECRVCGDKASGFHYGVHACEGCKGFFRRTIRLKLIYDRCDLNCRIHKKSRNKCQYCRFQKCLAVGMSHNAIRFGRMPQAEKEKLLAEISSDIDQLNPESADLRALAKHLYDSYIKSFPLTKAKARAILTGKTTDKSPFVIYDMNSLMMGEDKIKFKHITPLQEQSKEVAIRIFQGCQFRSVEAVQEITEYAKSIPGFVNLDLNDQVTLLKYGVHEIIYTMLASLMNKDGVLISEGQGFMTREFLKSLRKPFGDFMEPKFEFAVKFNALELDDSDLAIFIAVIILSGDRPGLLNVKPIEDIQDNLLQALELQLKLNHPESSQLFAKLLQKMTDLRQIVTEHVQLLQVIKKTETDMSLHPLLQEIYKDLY
Chain of Aryl hydrocarbon receptor (Homo sapiens) (P35869 whole entry, looked up): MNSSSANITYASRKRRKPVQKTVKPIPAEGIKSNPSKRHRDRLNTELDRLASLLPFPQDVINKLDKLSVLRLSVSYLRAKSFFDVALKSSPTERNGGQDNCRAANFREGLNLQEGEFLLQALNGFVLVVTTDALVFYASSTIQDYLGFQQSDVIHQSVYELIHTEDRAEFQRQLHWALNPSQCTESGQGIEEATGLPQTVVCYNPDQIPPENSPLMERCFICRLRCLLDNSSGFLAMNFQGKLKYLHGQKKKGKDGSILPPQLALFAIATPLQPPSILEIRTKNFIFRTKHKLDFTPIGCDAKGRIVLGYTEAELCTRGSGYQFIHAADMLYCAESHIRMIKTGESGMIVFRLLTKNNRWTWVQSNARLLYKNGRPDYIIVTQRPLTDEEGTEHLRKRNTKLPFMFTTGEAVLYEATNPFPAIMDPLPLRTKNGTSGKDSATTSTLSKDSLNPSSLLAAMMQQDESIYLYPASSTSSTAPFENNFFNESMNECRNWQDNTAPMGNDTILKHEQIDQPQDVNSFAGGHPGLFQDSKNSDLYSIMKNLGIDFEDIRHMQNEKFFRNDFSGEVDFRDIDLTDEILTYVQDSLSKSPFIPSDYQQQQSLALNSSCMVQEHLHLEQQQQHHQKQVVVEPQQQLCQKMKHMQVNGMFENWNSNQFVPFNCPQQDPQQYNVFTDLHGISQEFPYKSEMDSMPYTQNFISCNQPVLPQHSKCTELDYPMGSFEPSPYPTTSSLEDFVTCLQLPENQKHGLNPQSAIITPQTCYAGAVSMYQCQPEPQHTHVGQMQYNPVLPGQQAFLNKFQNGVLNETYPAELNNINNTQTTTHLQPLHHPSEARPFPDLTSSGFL
Chain of Bile acid receptor (Homo sapiens) (Q96RI1 whole entry, looked up): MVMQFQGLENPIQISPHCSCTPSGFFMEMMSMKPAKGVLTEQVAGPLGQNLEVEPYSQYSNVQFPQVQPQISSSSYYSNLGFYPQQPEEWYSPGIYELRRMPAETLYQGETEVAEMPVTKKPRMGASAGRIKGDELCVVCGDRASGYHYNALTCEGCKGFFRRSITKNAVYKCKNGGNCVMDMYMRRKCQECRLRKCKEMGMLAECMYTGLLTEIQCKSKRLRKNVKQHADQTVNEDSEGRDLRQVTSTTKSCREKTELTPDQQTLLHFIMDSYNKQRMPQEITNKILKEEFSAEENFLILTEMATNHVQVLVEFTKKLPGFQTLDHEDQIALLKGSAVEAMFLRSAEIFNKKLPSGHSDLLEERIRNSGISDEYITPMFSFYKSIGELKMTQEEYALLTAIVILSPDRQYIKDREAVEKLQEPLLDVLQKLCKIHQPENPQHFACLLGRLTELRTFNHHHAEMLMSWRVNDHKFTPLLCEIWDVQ

O=C(O)c1snc(Cl)c1Cl
active: [2] 61.1 µM
not listed: [17] | [18] | [19] | [20]
inactive: all other assays above

CC(CCO)CCc1ccccc1 (stereo unspecified)
not listed: [6] | [11] | [12] | [20]
inactive: all other assays above

O=C(O)C(Cc1cc(I)c(O)c(I)c1)c1ccccc1 (stereo unspecified)
inactive: [1] | [2] | [3] | [20] | [6] | [7] | [17] | [10] | [11] | [14]
active: [5] 37.6 µM

N#C/C(=C1\SCC(c2ccccc2Cl)S1)n1ccnc1 (stereo unspecified)
active: [2] 7.5 µM
not listed: [5] | [10] | [12] | [13] | [15] | [16] | [17]
inactive: all other assays above

CC(C)C(OC(=O)c1ccccc1)C(C)(C)COC(=O)c1ccccc1 (stereo unspecified)
not listed: [5] | [11] | [12] | [13] | [15] | [18]
inactive: all other assays above

CN(C(=O)C(Cl)Cl)c1ccc(OC(=O)c2ccco2)cc1
not listed: [5] | [6] | [16]
inactive: all other assays above

CC(=O)CC(c1ccc([N+](=O)[O-])cc1)c1c(O)c2ccccc2oc1=O (stereo unspecified)
not listed: [4] | [8] | [9] | [12] | [13] | [16] | [18]
inactive: all other assays above

Cc1ccccc1N1C(=O)c2cc(S(N)(=O)=O)c(Cl)cc2NC1C (stereo unspecified)
not listed: [5] | [6] | [7] | [12] | [16]
inactive: all other assays above

COC(=O)[C@@H]1CC2=CC(=O)CC[C@]2(C)[C@@]23O[C@@H]2C[C@@]2(C)[C@@H](CC[C@@]24CCC(=O)O4)[C@H]13
not listed: [5] | [7] | [12] | [13]
inactive: all other assays above
